Compound activity as filed in PubChem.
Measles inh: inhibitors of measles virus growth in infected cells. actives 0.1% (n = 33,000). infected Vero cells, GFP fluorescence, 64 h; active compounds read low. z-score (concentration not given with the values); in the data active means z-score below about -3
An asterisk follows results filed as active. The full list was thinned out, with hits kept by preference.

SMILES	Measles inh
CCOC(=O)c1cnc2ccc(OCC)cc2c1Nc1cccc(Cl)c1C	-0.11
CC(=O)Oc1ccc(C(=O)N(C)c2ccccc2)cc1	1.22
O=C1C2C3CCC(C3)C2C(=O)N1c1ccccc1F (stereo not given)	-0.46
Cc1c(C)c2ccc(OCC(=O)O)c(C)c2oc1=O	-1.34
CCN(CCNC(=O)C1CCCN(S(=O)(=O)c2cccc3nsnc23)C1)c1ccccc1 (stereo not given)	-3.26*
Cc1cccc(NC(=O)c2ccc(N3CCc4ccccc4C3)c([N+](=O)[O-])c2)c1	2.04
CCOc1ccc(NC(=O)c2ccc(C(F)(F)F)cc2)cc1	0.19
CCCCCNC(=O)c1ccc2c(=O)n(Cc3ccccc3Cl)c(=S)[nH]c2c1	-0.19
COc1nc(Cl)cc(C)c1C(=O)NCc1ccc(Cl)cc1	-0.85
CCOc1ccc(NC(=O)CN2C(=O)C3C4CCC(C4)C3C2=O)cc1 (stereo not given)	-3.2*
CCCCc1ccc(NC(=O)COc2ccc(Cl)cc2)cc1	-0.7
COC(=O)c1ccccc1N1C(=O)C2C3CCC(C3)C2C1=O (stereo not given)	-3.72*
COc1cccc(-n2c(=S)sc3c(=O)n(-c4ccccc4C)c(SCC(=O)NCc4ccco4)nc32)c1	1.33
Cc1cccc(NC(=O)c2cnn3c(C)cc(C)nc23)c1	0.64
CCCCCCSc1nnc(-c2ccco2)c(-c2ccco2)n1	-0.77
CCc1ccccc1NC(=O)c1cc(S(=O)(=O)N2CCCCC2)ccc1F	-1.62
N#Cc1ccc(N2C(=O)C3C4C=CC(C4)C3C2=O)cc1 (stereo not given)	0.54
CCOc1ccc(NC(=O)CC23CC4CC(CC(C4)C2)C3)cc1	-0.82
COc1ccc2nc3sc(C(=O)N4CCN(c5cccc(C)c5C)CC4)cc3cc2c1	-1.11
CCC(C)NS(=O)(=O)c1cc(Br)cc2c1N(C(C)=O)CC2 (stereo not given)	1.24
CCOc1ccc(N2C(=O)C3ON(c4ccccc4)C(c4ccc(SC)cc4)C3C2=O)cc1 (stereo not given)	-0.23
CCc1ccc2c(c1)C(NC(C)=O)C(=O)N2C (stereo not given)	0.13
CC1CCC(NC(=O)c2ccc(CSCc3ccccc3F)o2)CC1 (stereo not given)	1.57
CCCCN1CC(C(=O)NC(C)C)CC1=O (stereo not given)	0.26
CCOc1cc(C(NC(=O)CC)c2cc([N+](=O)[O-])c3cccnc3c2O)ccc1O (stereo not given)	-0.83
SMILES	Measles inh
Cc1ccc(-n2cc(-c3ccc4c(c3)OCO4)[nH]c2=S)cc1	0.09
Cc1cn2c3ccccc3n(CCN3CCCCC3)c2n1	-0.96
CC(=O)Nc1ccc2nc(NC(=O)COc3ccc(Cl)cc3)sc2c1	0.95
CN(Cc1ccco1)C(=O)c1ccc(CNS(=O)(=O)c2ccc(F)cc2)cc1	0.2
CC(=O)NC(c1ccccc1)c1cc(Cl)c2cccnc2c1O (stereo not given)	-0.77
CCOC(=O)c1c(C)oc2ccc(OCc3ccc(C)cc3)cc12	0.63
COc1ccc([N+](=O)[O-])cc1NC(=O)c1cccc(C(=O)Nc2cc([N+](=O)[O-])ccc2OC)c1	-0.38
CCCCCCCSc1nnc2nc(C)cc(C)n12	-3.12*
COc1ccc(Cc2c(Cl)ncnc2Cl)cc1	-0.43
O=S(=O)(Nc1ccc(Cl)cc1)c1cnc[nH]1	-3.51*
O=C(O)c1cccc(N2C(=O)CC(c3ccccc3)CC2=O)c1	0.84
Cc1ccccc1OCCn1c(SCC(N)=O)nc2ccccc21	1.48
COc1ccc(CC(=O)Nc2ccc(S(=O)(=O)Nc3nc(C)cc(C)n3)cc2)cc1	1.53
O=c1c2sccc2nc(SCc2ccc(Cl)cc2)n1Cc1ccccn1	-1.58
CC1CCC(C(=O)NC(C(=O)NCc2ccccn2)C(C)C)CC1 (stereo not given)	-3.08*
COc1ccc([N+](=O)[O-])cc1NC(=O)c1cccc(F)c1	-5.24*
O=C(NCCN1CCOCC1)C1CCCN(S(=O)(=O)c2cccc3nsnc23)C1 (stereo not given)	-0.04
COc1ccc(OC)c(C2/C(=C(\O)c3ccc(Cl)cc3)C(=O)C(=O)N2c2nc3ccccc3s2)c1 (stereo not given)	-1.05
CCCCOc1ccc(N2C(=O)C3C4C=CC(C4)C3C2=O)cc1 (stereo not given)	-3.34*
COC(=O)C1=CN(C2CC2)C=C(C(=O)OC)C1c1ccc(OC)cc1OC	1.57
O=C1C(=O)N(CO)c2ccc(Br)cc21	0.39
COc1ccc(OCc2nc3ccccc3n2C(C)C)cc1	0.11
CCC(C)NS(=O)(=O)c1cc(C(=O)Nc2cccc(C)c2)ccc1F (stereo not given)	-0.88
COc1cc2c(cc1OC)C(C(=O)Nc1ccc(Br)cc1C)C(c1ccc(SC)cc1)N(C)C2=O (stereo not given)	1.93
CC1CCCC(C)N1CCNC(=O)CCN1C(=O)COc2ccccc21 (stereo not given)	-0.4
SMILES	Measles inh
CC(C)CCNS(=O)(=O)c1cccc2nsnc12	1.46
O=C(Nc1c2c(nn1-c1ccc(F)cc1)CS(=O)C2)c1ccccc1F (stereo not given)	0.43
O=c1[nH]c2ccc(Cl)cc2c(-c2ccccc2)c1SCCO	-0.29
Cc1cc(C)nc(NS(=O)(=O)c2ccc(Br)cc2)n1	-3.09*
CCn1c(COc2ccccc2C)nc2ccccc21	-0.28
CCC(C)Cn1c(C=Cc2ccccc2)nc2ccccc21 (stereo not given)	-0.14
CCN1CCN(c2cc(C)c3cc(NC(=O)Cc4cccc(C)c4)ccc3n2)CC1	-1.53
CC1CCC(C(=O)NC(C(=O)Nc2ccc(C(C)C)cc2)C(C)C)CC1 (stereo not given)	-0.83
Cc1ccc(NS(=O)(=O)c2cccc3c(S(=O)(=O)Nc4ccc(C)cc4C)cccc23)c(C)c1	1.04
Cc1cccc(N2COc3cc4c(cc3C2)OCO4)c1	-0.27
O=C(Nc1ccc2oc(-c3ccncc3)nc2c1)c1ccc([N+](=O)[O-])cc1Cl	-1.15
O=C(CCN1C(=O)COc2ccccc21)NCCc1ccc(Cl)cc1	-0.22
COCc1nc2ccccc2n1CCOc1ccccc1C	-3.42*
CCCCCSc1nc2ccccc2[nH]1	-0.16
CC(C)(C)c1ccc(S(=O)(=O)CCSc2nc3ccccc3s2)cc1	0.2
Cc1nnc(SCC(=O)c2ccc(Cl)cc2)s1	0.1
CCc1ccc(NC(=O)C2CCN(C(=O)c3ccccc3C)CC2)cc1	-4.97*
Cc1cccc(-n2ccnc2SCC(=O)Nc2cccc(C)c2C)c1	0.52
O=C1OC(=Nc2ccc(Br)cc2)c2ccccc21	0.04
O=c1c2c3c(sc2n2c(=S)[nH]nc2n1Cc1ccccc1)CCC3	-0.75
CCOc1cccc(-c2cc(C(=O)O)c3cc(Br)ccc3n2)c1	-0.16
COc1ccc(Cl)cc1NS(=O)(=O)c1cnc[nH]1	0.18
COc1ccc(C2CC(c3c(-c4ccccc4)c4cc(Cl)ccc4[nH]c3=O)=NN2C(=O)CCC(=O)O)cc1 (stereo not given)	-0.07
CCOC(=O)c1ccc(NC(=O)CCc2c[nH]c3ccccc23)cc1	-1.04
COc1ccc(Cc2nc(C)cc(Cl)n2)cc1Cl	-3.84*
C(#Cc1ccc(C=Nc2ccccn2)cc1)c1ccccc1	-0.86
Cc1cccc(C)c1OCCCCCCN1CCOCC1	-0.51
COc1cc(NC(=O)c2cc([N+](=O)[O-])ccc2N2CCCCCC2)c2ncccc2c1	-1.83
